These results are taken from PubChem BioAssay (NCI).

Compounds without any hit were thinned out: in the full panel of roughly 79,000, 15% have a hit. Values without a mark were called inactive. Active and inactive are the calls of the source. No stated cut-off is given here; in the data, active means growth inhibition above about 70%; inactive means the rest.

The nature of assay [1]: NCI Yeast Anticancer Drug Screen. Data for the rad50 strain (AID 155).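 Further: 0% = growth of vehicle-only cultures of the same strain.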 Particulars: S. cerevisiae rad50 strain growth inhibition, active compounds read high. The essentials:
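Compounds were tested on a yeast strain with an engineered DNA damage repair alteration; the reported value is growth inhibition normalised to vehicle treatment.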

Assay [2] in a line: NCI Yeast Anticancer Drug Screen. Data for the mec2-1 strain (AID 157). To be noted: S. cerevisiae mec2-1 strain, active compounds read high. An outline of the steps:
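Strain: mec2-1 (DNA repair/cell cycle alteration). Compound exposure, then growth measured; inhibition expressed relative to vehicle.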

Assay [3] is described as follows: NCI Yeast Anticancer Drug Screen. Data for the sgs1 mgt1 strain (AID 161).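 Further: 0% = growth of cultures given vehicle only.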 Particulars: S. cerevisiae sgs1 mgt1 strain, active compounds read high. The essentials: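 Genetically altered yeast, compound exposure, growth inhibition relative to vehicle.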
Assay [4] is described as follows: NCI Yeast Anticancer Drug Screen. Data for the cln2 rad14 strain (AID 165).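 Further: 0% = growth equal to vehicle treated cultures.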 Particulars: S. cerevisiae cln2 rad14 strain, active compounds read high. The essentials: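 Compounds are applied to the cln2 rad14 yeast strain, and growth is then compared with that of vehicle-treated cultures to give inhibition.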
Assay [5] is described as follows: NCI Yeast Anticancer Drug Screen. Data for the bub3 strain (AID 167). To be noted: S. cerevisiae bub3 mutant strain, active compounds read high. An outline of the steps: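 Growth of a checkpoint-deficient yeast mutant is measured after compound exposure. Values represent inhibition relative to vehicle.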
Assay [6] can be described thus: NCI Yeast Anticancer Drug Screen. Data for the mlh1 rad18 strain (AID 175). Particulars: S. cerevisiae mlh1 rad18 strain growth inhibition, active compounds read high. An outline of the steps:
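Read-out is yeast growth inhibition, calculated against vehicle-only controls. The compound was applied to a strain engineered with DNA damage repair alterations.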

[7] abbreviates: at 5.0 µM (retest, dose inferred, filed as 0.5).
The mark [8] stands for this setting: at 50.0 µM (retest, dose inferred, filed as 5.0).

In the case of `c1ccc2c(B(c3cccc4ccccc34)c3cccc4ccccc34)cccc2c1`, the growth inhibition is 0% in assay [1] (setting [7]); 98% (active) in assay [1] (setting [8]); 99.1% (active) in assay [1] (at 50.0 µM); 14% in assay [2] (setting [7]); 99% (active) in assay [2] (setting [8]); 98.9% (active) in assay [2] (at 50.0 µM). The growth inhibition was -20% in assay [3] (setting [7]); 99% (active) in assay [3] (setting [8]); 98.7% (active) in assay [3] (at 50.0 µM); 3% in assay [4] (setting [7]); 98% (active) in assay [4] (setting [8]); 98.7% (active) in assay [4] (at 50.0 µM). Further, the growth inhibition is -4% in assay [5] (setting [7]); 99% (active) in assay [5] (setting [8]); 98.8% (active) in assay [5] (at 50.0 µM); 0% in assay [6] (setting [7]); 98% (active) in assay [6] (setting [8]); 97.4% (active) in assay [6] (at 50.0 µM).

Consider `COc1ccc(C2c3cc4c(cc3OC(C)(O)C2C)OCO4)cc1` (configuration not stated), for which the growth inhibition is 5% in assay [1] (setting [7]); 94% (active) in assay [1] (setting [8]); 98.8% (active) in assay [1] (at 50.0 µM); 8% in assay [2] (setting [7]); 94% (active) in assay [2] (setting [8]); 95.4% (active) in assay [2] (at 50.0 µM). In addition, the growth inhibition is 8% in assay [3] (setting [7]); 92% (active) in assay [3] (setting [8]); 92% (active) in assay [3] (at 50.0 µM); 8% in assay [4] (setting [7]); 84% (active) in assay [4] (setting [8]); 97.5% (active) in assay [4] (at 50.0 µM). Further, the growth inhibition is -2% in assay [5] (setting [7]); 96% (active) in assay [5] (setting [8]); 98.3% (active) in assay [5] (at 50.0 µM); -2% in assay [6] (setting [7]); 93% (active) in assay [6] (setting [8]); 98.5% (active) in assay [6] (at 50.0 µM).

For the compound `Cc1c2ccccc2c(=O)n2c(-c3ccccn3)cccc12`, the growth inhibition in assay [1] (setting [7]) was -47%; in assay [1] (setting [8]), -14%; in assay [1] (at 50.0 µM) it was 46.8%; in assay [2] (setting [7]), -20%; in assay [2] (setting [8]), -16%; in assay [2] (at 50.0 µM) it was -1.2%. Moreover, the growth inhibition in assay [3] (setting [7]) is 7%; in assay [3] (setting [8]) it was -3%; in assay [3] (at 50.0 µM) it was 77.8% (active); in assay [4] (setting [7]), 8%; in assay [4] (setting [8]) it was 26%; in assay [4] (at 50.0 µM) it was 33.1%. Besides, the growth inhibition is -26% in assay [5] (setting [7]); -17% in assay [5] (setting [8]); 30.8% in assay [5] (at 50.0 µM); -43% in assay [6] (setting [7]); 31% in assay [6] (setting [8]); -6.4% in assay [6] (at 50.0 µM).

For `N=c1scc(-c2ccccc2)n1/N=C/c1cccnc1`, the growth inhibition is 1% in assay [1] (setting [7]); 95% (active) in assay [1] (setting [8]); 96.6% (active) in assay [1] (at 50.0 µM); 3% in assay [2] (setting [7]); 96% (active) in assay [2] (setting [8]); 86.3% (active) in assay [2] (at 50.0 µM). The growth inhibition in assay [3] (setting [7]) was 7%; in assay [3] (setting [8]), 98% (active); in assay [3] (at 50.0 µM) it was 96.5% (active); in assay [4] (setting [7]) it was 11%; in assay [4] (setting [8]) it was 95% (active); in assay [4] (at 50.0 µM) it was 96.2% (active). Further, the growth inhibition was 5% in assay [5] (setting [7]); 96% (active) in assay [5] (setting [8]); 50.6% in assay [5] (at 50.0 µM); -14% in assay [6] (setting [7]); 96% (active) in assay [6] (setting [8]); 95.8% (active) in assay [6] (at 50.0 µM).

With `N#CC1=CN(Cc2ccccc2)C(C#Cc2ccccc2)C=C1` (configuration not stated), the growth inhibition in assay [1] (setting [7]) is 1%; in assay [1] (setting [8]) it was -1%; in assay [1] (at 50.0 µM), 58.9%; in assay [2] (setting [7]), -1%; in assay [2] (setting [8]) it was 9%; in assay [2] (at 50.0 µM) it was 88.2% (active). The growth inhibition in assay [3] (setting [7]) is 2%; in assay [3] (setting [8]) it was 8%; in assay [3] (at 50.0 µM), 82.2% (active); in assay [4] (setting [7]), -2%; in assay [4] (setting [8]), -7%; in assay [4] (at 50.0 µM), 15.4%. Also, the growth inhibition in assay [5] (setting [7]) is -2%; in assay [5] (setting [8]), 0%; in assay [5] (at 50.0 µM), 91% (active); in assay [6] (setting [7]) it was -2%; in assay [6] (setting [8]), 4%; in assay [6] (at 50.0 µM), 83.2% (active).

Take `Cc1[nH]nc(C(=O)OC(C)C)c1N=NN(C)C`: the growth inhibition in assay [1] (setting [7]) is -65%; in assay [1] (setting [8]) it was 94% (active); in assay [1] (at 50.0 µM) it was 98.2% (active); in assay [2] (setting [7]), -43%; in assay [2] (setting [8]), 98% (active); in assay [2] (at 50.0 µM), 98.7% (active). The growth inhibition in assay [3] (setting [7]) is -46%; in assay [3] (setting [8]), 96% (active); in assay [3] (at 50.0 µM) it was 96.2% (active); in assay [4] (setting [7]) it was -69%; in assay [4] (setting [8]), 97% (active); in assay [4] (at 50.0 µM), 97.3% (active). Besides, the growth inhibition in assay [5] (setting [7]) was -64%; in assay [5] (setting [8]) it was 95% (active); in assay [5] (at 50.0 µM), 98.3% (active); in assay [6] (setting [7]) it was -115%; in assay [6] (setting [8]), 95% (active); in assay [6] (at 50.0 µM), 98.7% (active).

As for `COC(=O)/C=C1/OC(c2ccccc2)=C(Br)C1=O`, the growth inhibition in assay [1] (setting [7]) is 17%; in assay [1] (setting [8]), 17%; in assay [1] (at 50.0 µM), 89.3% (active); in assay [2] (setting [7]), 11%; in assay [2] (setting [8]) it was 11%; in assay [2] (at 50.0 µM), 91.3% (active). Besides, the growth inhibition in assay [3] (setting [7]) is 11%; in assay [3] (setting [8]) it was 11%; in assay [3] (at 50.0 µM), 86.5% (active); in assay [4] (setting [7]), -6%; in assay [4] (setting [8]), -6%; in assay [4] (at 50.0 µM), 88.3% (active). Also, the growth inhibition in assay [5] (setting [7]) was -2%; in assay [5] (setting [8]), -2%; in assay [5] (at 50.0 µM) it was 88.5% (active); in assay [6] (setting [7]), 15%; in assay [6] (setting [8]), 15%; in assay [6] (at 50.0 µM), 85.3% (active).

Turning to `N=Nc1c(OC(=O)Nc2cccc(Cl)c2)[nH]c2ccccc12`, the growth inhibition in assay [1] (setting [7]) was 36%; in assay [1] (setting [8]), 99% (active); in assay [1] (at 50.0 µM), 98.7% (active); in assay [2] (setting [7]), 14%; in assay [2] (setting [8]), 99% (active); in assay [2] (at 50.0 µM), 98.8% (active). The growth inhibition was 28% in assay [3] (setting [7]); 99% (active) in assay [3] (setting [8]); 99% (active) in assay [3] (at 50.0 µM); 15% in assay [4] (setting [7]); 99% (active) in assay [4] (setting [8]); 98.2% (active) in assay [4] (at 50.0 µM). Besides, the growth inhibition was 1% in assay [5] (setting [7]); 99% (active) in assay [5] (setting [8]); 98.4% (active) in assay [5] (at 50.0 µM); 33% in assay [6] (setting [7]); 99% (active) in assay [6] (setting [8]); 99.1% (active) in assay [6] (at 50.0 µM).

On to `COc1ccc2c(C#N)cc3c(c[n+](C)c4ccccc34)c2c1`, for which the growth inhibition is 25% in assay [1] (setting [7]); 78% (active) in assay [1] (setting [8]); 92% (active) in assay [1] (at 50.0 µM); 13% in assay [2] (setting [7]); 58% in assay [2] (setting [8]); 86.4% (active) in assay [2] (at 50.0 µM). The growth inhibition was 19% in assay [3] (setting [7]); 71% (active) in assay [3] (setting [8]); 87.8% (active) in assay [3] (at 50.0 µM); 15% in assay [4] (setting [7]); 48% in assay [4] (setting [8]); 80.7% (active) in assay [4] (at 50.0 µM). Further, the growth inhibition in assay [5] (setting [7]) was -2%; in assay [5] (setting [8]) it was 65%; in assay [5] (at 50.0 µM) it was 78% (active); in assay [6] (setting [7]) it was 21%; in assay [6] (setting [8]) it was 83% (active); in assay [6] (at 50.0 µM) it was 92% (active).
